For 31 molecules, IC50 results are on record in PubChem BioAssay AID743361 (Molecular Libraries Program, Specialized Chemistry Center, …, 2014).

A number with no mark means an inactive call. Active and inactive are the calls of the source. The rule behind the calls is not given here. Some results are limits rather than exact numbers.

By IC50 is commonly meant the concentration that gives 50% inhibition.

This test in a line: Rhodamine 123 quenching counterscreen activity, dose response, counter-screen for mtPTP inhibitor project, biochemical, dry powder samples, uHTS hits, fluorescence (AID 743361). To be noted: Rhodamine 123 fluorescence quenching counterscreen, cell-free. For orientation: Counterscreens check selectivity or assay interference.
`COc1ccc(Cl)cc1C(=O)Nc1ccc(N2CCN(C)CC2)cc1`: the IC50 is > 100 µM.
For `COc1ccc(Cl)cc1S(=O)(=O)Nc1ccc(CCN2CCCCC2)cc1` the value was > 100 µM.
The result for `COc1ccc(Cl)cc1C(=O)Nc1ccc(CN2CCCCC2)cc1` reads > 100 µM; that for `CN1CCN(CCc2ccc(NS(=O)(=O)c3cc(Cl)cc(Cl)c3)cc2)CC1`, > 100 µM; that for `COc1ccc(Cl)c(C(=O)Nc2ccc(CCN3CCOCC3)cc2)c1`, > 100 µM.
The result for `CN1CCN(c2ccccc2NC(=O)c2ccc(OCc3ccccc3)cc2)CC1` reads > 100 µM; that for `CN1CCN(c2ccc(NC(=O)c3ccc(OCc4ccccc4)cc3)cc2)CC1`, > 100 µM.
In the case of `Cc1cc(NC(=O)c2cc(-c3ccc(F)cc3)on2)no1`, the IC50 was > 100 µM.
With `CN1CCN(c2ccc(NS(=O)(=O)c3cc(Cl)cc(Cl)c3)cc2)CC1`, the IC50 is > 100 µM.
For `COc1ccc(Cl)cc1S(=O)(=O)Nc1ccc(N2CCN(C)CC2)cc1` the value was > 100 µM; for `O=S(=O)(Nc1ccc(CN2CCCCC2)cc1)c1cccc(Cl)c1`, > 100 µM; for `CCN(C(=O)c1cc(Cl)ccc1OC)c1ccccc1`, > 100 µM.
For `Cc1ccc(Cl)cc1NC(=O)c1cc(-c2cccc(O)c2)on1` the value was > 100 µM; for `COc1ccc(Cl)c(C(=O)Nc2ccc(CCN3CCN(C)CC3)cc2)c1`, > 100 µM.
The result for `O=C(Nc1ccc(Br)cc1)c1cc(C2CC2)on1` reads > 100 µM.
With `COc1ccc(Cl)cc1C(=O)Nc1ccc(N2CCCCC2)cc1`, the IC50 is > 100 µM.
Regarding `O=C(Nc1ccc(CN2CCCCC2)cc1)c1cc(Cl)cc(OCc2ccccc2)c1`, the IC50 was 26.9 µM (active).
The result for `O=S(=O)(Nc1ccc(CN2CCCCC2)cc1)c1cc(Cl)cc(Cl)c1` reads > 100 µM.
For `COc1ccc(NC(=O)c2cc(-c3ccc(Cl)cc3)on2)cc1Cl` the value was > 100 µM; for `O=C(Nc1ccc(CN2CCCCC2)cc1)c1cccc(Cl)c1`, > 100 µM; for `CN1CCN(c2ccc(NC(=O)c3cccc(OCc4ccccc4)c3)cc2)CC1`, > 100 µM.
Consider `CN1CCN(c2ccc(Cl)cc2NC(=O)/C=C/c2cccc(F)c2)CC1`, for which the IC50 is > 100 µM.
On to `CCc1ccccc1NC(=O)c1cc(-c2ccccc2)on1`, for which the IC50 was > 100 µM.
For `CN1CCN(c2ccc(NS(=O)(=O)c3ccc(F)c(Cl)c3)cc2)CC1` the value was > 100 µM; for `CC1CCN(CCCC(=O)c2ccc(Br)cc2)CC1`, > 100 µM.
With `COc1ccc(Cl)cc1C(=O)Nc1ccc(CN2CCN(C)CC2)cc1`, the IC50 was > 100 µM.
The result for `O=S(=O)(Nc1ccc(CCN2CCCCC2)cc1)c1cc(Cl)cc(Cl)c1` reads > 100 µM.
For the molecule `CN1CCN(Cc2ccc(NS(=O)(=O)c3cc(Cl)cc(Cl)c3)cc2)CC1`, the IC50 was > 100 µM.
The result for `O=C(Nc1cc(Cl)ccc1Cl)c1cc(-c2cccc(O)c2)on1` reads 38.7 µM (active); that for `COc1ccc(Cl)cc1C(=O)Nc1ccc(CCN2CCCCC2)cc1`, > 100 µM.
The result for `O=C(Nc1cccc(F)c1)c1cc(-c2cccc(O)c2)on1` reads > 100 µM.
